# Data taken from PubChem BioAssay (EPA / NIEHS).
# Active and inactive are the calls of the source. How the source made its calls: active means hit-call score of the fitted dose curve at least 0.9, where 1 is the maximum; inactive means score below 0.9.
# Read-out: MYC, MYC (gene 4609)
# Experiment: LTEA_HepaRG_MYC: Life Technologies and Expression Analysis (LTEA) Assay for MYC using HepaRG (AID 2283518)
# Settings: mRNA level, 48 h; actives raise or lower the signal
# Protocol: LTEA_HepaRG is a cell based, multiplexed-readout assay that uses HepaRG, a human liver cell line, with measurements taken at 48 hours after chemical dosing on a 96-well plate.LTEA_HepaRG_MYC is one of 102 assay component(s) measured in the LTEA HepaRG cell culture assay. It is a marker of Cell proliferation, survival, death.Data from the assay component LTEA_HepaRG_MYC was analyzed into 1 endpoint. This assay endpoint, LTEA_HepaRG_MYC, was analyzed with bidirectional fitting relative to DMSO as the negative control and baseline of activity. Using a type of inducible reporter, measures of mRNA induction for gain or loss-of-signal activity can be used to understand regulation of transcription factor activity. To generalize the intended target to other relatable targets, this assay endpoint is annotated to the dna binding intended target family, where the subfamily is basic helix-loop-helix leucine zipper.
# A total of 1060 chemcials from the ToxCast library were tested in eight-point concentration-response experiments. Cell culture and cytotoxicity assays were conducted at Thermo Fisher Scientific's Custom Services facility (Madison, WI). A single lot of human HepaRG cells (Thermo Fisher Scientific, Frederick, MD) was used for the cell culture experiments. 96-well format collagen type I coated plates of human HepaRG cells were prepared using established methods. Briefly, cryopreserved HepaRG cells were thawed, plated at a density of approximately 100,000 cells/well in HepaRG Thaw, Plate, and General Purpose media (HPRG770, Thermo Fisher Scientific), and incubated for 48 hours. 0.5% DMSO was selected as vehicle control to balance the requisite need of DMSO in HepaRG cultures to maintain differentiation (for example, baseline metabolism, proportions of hepatocytes vs. cholangiocytes), while enabling further hepatic receptor pathway activation (for example, PXR and CAR) in response to chemical exposure. 48 hours after plating, the culture medium was replaced with HepaRG Serum-Free Incudtion Media. Cells were exposed to each test chemical in duplicate and maintained in CO2 incubators for another 48 hours. Chemical plates were thawed to room temperature and 200x concentrations of treatment groups were prepared. 8-point conentration-reponse curves were made with the highest exposure at 100 uM, followed by half-log dilutions, all in 0.5% DMSO. Each test plate contained variouse controls, induction positive controls (1mM phenobarbital), cytotoxicity positive controls ([…] aflatoxin B1), vehicle controls (0.5% DMSO), and total lysis controls (0.5% DMSO). Cell morphology images were taken using an Essen IncuCyte FLR automated microscope, with six 96-well plates imaged in about 24 minutes. Images were captured and exported and JPEG files. Spent culture media was transfered to black-well plates for the LDH assay, and remaining media was sorted at -80 C for later use. Cells were treated with RLT buffer and frozen until shipped for gene expression analysis. Total RNA was isolated from the cell suspension in 75 uL of Buffer RLT (Qiagen, Germantown, MD 20874) by Quintiles/Expression Analysis (Durham, NC) using a custom isolation procedure. Total RNA from each plate well was transferred to a preamplification plate. Fluidigm's 96.96 Dynamic ArrayTM (Fluidigm, Amsterdam, the Netherlands) technology was used for gene expression analyses by quantitative reverse transcription polymerase chain reaction (qRT-PCR, performed by Quintiles/Expression Analysis, Durham, NC)89. Standard TaqManTM Assays (Applied Biosystems/ThermoFisher Scientific, Foster City, CA) were used to assess the expression of 93 genes selected based on their selectivity and sensitivity to important hepatic receptors known to be modulated by environmental chemicals; importance in human hepatocyte functionality; and hepatotoxicity. […]
Structure (SMILES),outcome,AC50
CCCCC(CC)COC(=O)c1ccc(C(=O)OCC(CC)CCCC)c(C(=O)OCC(CC)CCCC)c1 (stereo not given),inactive,
Brc1ccc(Oc2ccccc2)cc1,inactive,
CCC[CH2][Sn]([Cl])([CH2]CCC)[CH2]CCC,inactive,
N#CC(Br)Br,inactive,
Nc1ccc(Cl)cc1N,,13.4 µM (active)
c1ccc2c(c1)oc1ccccc12,inactive,
CCN(CC)N=O,inactive,
Cc1cccc(N)c1N,inactive,
CCOC(=O)[C@]1(c2ccccc2)Oc2ccccc2[C@@H]1N,,89.5 µM (active)
Nc1ccc([N+](=O)[O-])cc1,inactive,
[As]#[In],inactive,
CCNS(=O)(=O)C(F)(F)C(F)(F)C(F)(F)C(F)(F)C(F)(F)C(F)(F)C(F)(F)C(F)(F)F,inactive,
COC(=O)c1ccccc1N,inactive,
CCCCCCCCCCCCCN1CC(C)OC(C)C1 (stereo not given),inactive,
O=P(OCCCl)(OCCCl)OCCCl,inactive,
C[C@]12C=CC3=C4CCC(=O)C=C4CC[C@H]3[C@@H]1CC[C@@H]2O,inactive,
Clc1ccc(C(c2ccc(Cl)cc2)C(Cl)Cl)cc1,inactive,
Cc1ccc([N+](=O)[O-])cc1,inactive,
CCCCCCCCn1sccc1=O,inactive,
Cn1cc(-c2ccccc2)c(=O)c(-c2cccc(C(F)(F)F)c2)c1,inactive,

Structure (SMILES),outcome,AC50
CO[C@@H]1[C@H](OC(=O)NC(=O)CCl)CC[C@]2(CO2)[C@H]1[C@@]1(C)O[C@@H]1CC=C(C)C,inactive,
C1=Cc2cccc3cccc1c23,inactive,
CC(C)(C)C(O)(CCc1ccc(Cl)cc1)Cn1cncn1 (stereo not given),,50 µM (active)
ClC1=C(Cl)[C@]2(Cl)[C@H]3[C@H]([C@@H]4C=C[C@H]3C4)[C@@]1(Cl)C2(Cl)Cl,,50 µM (active)
CNC(=O)Oc1cccc2c1OC(C)(C)C2,inactive,
COc1cc(C=O)cc2c1[C@H](COC(N)=O)[C@]1(OC(C)=O)ON2C[C@H]2[C@@H]1N2C(C)=O,inactive,
O=C(Oc1ccc(Br)cc1)N1CCN2CCC1CC2,inactive,
Clc1ccc(C(c2ccc(Cl)cc2)C(Cl)(Cl)Cl)cc1,inactive,
Nc1ccc(N=Nc2ccccc2)cc1,inactive,
C[N+](C)(C)CC1CO1 (stereo not given),inactive,
CCC12COCN1COC2,inactive,
[Cl-].[Cl-].[Hg+2],inactive,
O=Cc1ccco1,inactive,
c1ccc(N=Nc2ccccc2)cc1,inactive,
CN(C)c1ccc(C(=O)c2ccc(N(C)C)cc2)cc1,inactive,
OCCCBr,inactive,
CC(C)(O)c1cnn2c(-c3ccc(F)c(-c4c(F)cccc4C#N)c3)cnc2n1,inactive,
COP(=S)(OC)SCN1C(=O)c2ccccc2C1=O,inactive,
c1ccc2c(c1)-c1cccc3cccc-2c13,inactive,
O=[N+]([O-])c1ccc(Oc2ccc(Cl)cc2Cl)cc1,,32.8 µM (active)
